PubChem BioAssay
Active and inactive are the calls of the source.

Legend:
[1] = small molecules captured by biotinylated probe aFSTL3 – biochemical, small-molecule microarray, fluorescence 635/667, stem cell growth factor project, primary screen (AID 1064); conditions: higher = more signal;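 further: measures binding of the biotinylated anti-FSTL3 antibody to printed compounds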
[2] = binders from COS7 lysate, DM2A8 probe, primary screen, torsin A project, cell lysate, small-molecule microarray, fluorescence 635/667 (AID 1065); conditions: higher = more signal, COS7 lysate expressing mutant human TOR1A
[3] = small molecules captured by biotinylated probe aFGF2 – biochemical, small-molecule microarray, fluorescence 635/667, stem cell growth factor project, primary screen (AID 1067); conditions: higher = more signal;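 further: measures binding of biotinylated aFGF2 protein to printed compounds on slides; z-score merges feature fluorescence and signal-to-noise across triplicate slides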
[4] = small molecules captured by biotinylated probe aFGF10 – biochemical, small-molecule microarray, fluorescence 635/667, stem cell growth factor project, primary screen (AID 1071); conditions: higher = more signal;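 further: score merges 667 nm spot intensity and signal to noise from triplicate slides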
[5] = target: Neurogenic locus notch homolog protein 2 (Homo sapiens) (UniProt Q04721); experiment: small molecules binding Notch2 protein – biochemical, small-molecule microarray, 635 nm fluorescence, stem cell growth factors, primary screen (AID 1073); conditions: higher = more signal
[6] = target: Pro-neuregulin-1, membrane-bound isoform (Homo sapiens) (UniProt Q02297); experiment: small molecules binding neuregulin-1 protein – biochemical, small-molecule microarray, fluorescence 635/667, psychiatric disease protein project, primary screen (AID 1075); conditions: NRG1 binding, 635 nm fluorescence, higher = more signal;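 further: score combines 667 nm spot fluorescence with signal to noise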
[7] = tested on: Neuregulin-1 EGF-like domain; experiment: small molecules binding NRG1 EGF domain – biochemical, small-molecule microarray, 635 nm fluorescence, primary screen (AID 1081); conditions: higher = more signal;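 further: binding of the protein to compounds printed on small-molecule microarray slides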
[8] = FRG1 expression reporter modulators in myotubes – cell-based, C2C12 myotubes, firefly/Renilla luciferase, luminescence, FRG1 inhibition for FSHD, primary screen (AID 1084); conditions: FRG1 promoter luciferase, higher = more signal, called active from +8 up or from −8 down
[9] = small molecules captured by biotinylated probe aFST – biochemical, small-molecule microarray, fluorescence 635/667, stem cell growth factor project, primary screen (AID 1086); conditions: higher = more signal;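 further: score merges 667 nm fluorescence with signal-to-noise of each printed compound spot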
[10] = binders of probe aHhip on microarray, primary screen, stem cell growth factor project, biochemical, small-molecule microarray, fluorescence 635/667 (AID 1087); conditions: higher = more signal;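 further: score merges spot fluorescence at 667nm with spot signal to noise ratio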

Sequence of Pro-neuregulin-1, membrane-bound isoform (Homo sapiens) (Q02297 whole entry, looked up, the tested form may be a part, canonical isoform): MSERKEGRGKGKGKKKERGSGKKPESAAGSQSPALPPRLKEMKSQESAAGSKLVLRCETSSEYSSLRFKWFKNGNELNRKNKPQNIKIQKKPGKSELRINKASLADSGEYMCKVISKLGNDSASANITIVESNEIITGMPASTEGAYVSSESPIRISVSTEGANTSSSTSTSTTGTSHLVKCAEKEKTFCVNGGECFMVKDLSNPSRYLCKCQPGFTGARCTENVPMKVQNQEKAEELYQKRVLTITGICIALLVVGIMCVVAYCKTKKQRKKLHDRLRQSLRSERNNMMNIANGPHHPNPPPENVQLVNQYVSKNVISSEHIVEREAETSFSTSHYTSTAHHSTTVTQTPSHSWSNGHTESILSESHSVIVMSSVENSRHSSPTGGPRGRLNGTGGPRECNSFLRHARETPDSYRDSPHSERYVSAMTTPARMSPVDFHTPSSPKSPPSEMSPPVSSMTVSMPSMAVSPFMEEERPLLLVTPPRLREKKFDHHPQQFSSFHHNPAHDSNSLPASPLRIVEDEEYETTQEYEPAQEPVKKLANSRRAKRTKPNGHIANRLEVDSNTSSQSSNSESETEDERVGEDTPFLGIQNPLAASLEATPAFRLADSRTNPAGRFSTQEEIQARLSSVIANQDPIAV
Sequence of Neurogenic locus notch homolog protein 2 (Homo sapiens) (Q04721 whole entry, looked up, canonical isoform): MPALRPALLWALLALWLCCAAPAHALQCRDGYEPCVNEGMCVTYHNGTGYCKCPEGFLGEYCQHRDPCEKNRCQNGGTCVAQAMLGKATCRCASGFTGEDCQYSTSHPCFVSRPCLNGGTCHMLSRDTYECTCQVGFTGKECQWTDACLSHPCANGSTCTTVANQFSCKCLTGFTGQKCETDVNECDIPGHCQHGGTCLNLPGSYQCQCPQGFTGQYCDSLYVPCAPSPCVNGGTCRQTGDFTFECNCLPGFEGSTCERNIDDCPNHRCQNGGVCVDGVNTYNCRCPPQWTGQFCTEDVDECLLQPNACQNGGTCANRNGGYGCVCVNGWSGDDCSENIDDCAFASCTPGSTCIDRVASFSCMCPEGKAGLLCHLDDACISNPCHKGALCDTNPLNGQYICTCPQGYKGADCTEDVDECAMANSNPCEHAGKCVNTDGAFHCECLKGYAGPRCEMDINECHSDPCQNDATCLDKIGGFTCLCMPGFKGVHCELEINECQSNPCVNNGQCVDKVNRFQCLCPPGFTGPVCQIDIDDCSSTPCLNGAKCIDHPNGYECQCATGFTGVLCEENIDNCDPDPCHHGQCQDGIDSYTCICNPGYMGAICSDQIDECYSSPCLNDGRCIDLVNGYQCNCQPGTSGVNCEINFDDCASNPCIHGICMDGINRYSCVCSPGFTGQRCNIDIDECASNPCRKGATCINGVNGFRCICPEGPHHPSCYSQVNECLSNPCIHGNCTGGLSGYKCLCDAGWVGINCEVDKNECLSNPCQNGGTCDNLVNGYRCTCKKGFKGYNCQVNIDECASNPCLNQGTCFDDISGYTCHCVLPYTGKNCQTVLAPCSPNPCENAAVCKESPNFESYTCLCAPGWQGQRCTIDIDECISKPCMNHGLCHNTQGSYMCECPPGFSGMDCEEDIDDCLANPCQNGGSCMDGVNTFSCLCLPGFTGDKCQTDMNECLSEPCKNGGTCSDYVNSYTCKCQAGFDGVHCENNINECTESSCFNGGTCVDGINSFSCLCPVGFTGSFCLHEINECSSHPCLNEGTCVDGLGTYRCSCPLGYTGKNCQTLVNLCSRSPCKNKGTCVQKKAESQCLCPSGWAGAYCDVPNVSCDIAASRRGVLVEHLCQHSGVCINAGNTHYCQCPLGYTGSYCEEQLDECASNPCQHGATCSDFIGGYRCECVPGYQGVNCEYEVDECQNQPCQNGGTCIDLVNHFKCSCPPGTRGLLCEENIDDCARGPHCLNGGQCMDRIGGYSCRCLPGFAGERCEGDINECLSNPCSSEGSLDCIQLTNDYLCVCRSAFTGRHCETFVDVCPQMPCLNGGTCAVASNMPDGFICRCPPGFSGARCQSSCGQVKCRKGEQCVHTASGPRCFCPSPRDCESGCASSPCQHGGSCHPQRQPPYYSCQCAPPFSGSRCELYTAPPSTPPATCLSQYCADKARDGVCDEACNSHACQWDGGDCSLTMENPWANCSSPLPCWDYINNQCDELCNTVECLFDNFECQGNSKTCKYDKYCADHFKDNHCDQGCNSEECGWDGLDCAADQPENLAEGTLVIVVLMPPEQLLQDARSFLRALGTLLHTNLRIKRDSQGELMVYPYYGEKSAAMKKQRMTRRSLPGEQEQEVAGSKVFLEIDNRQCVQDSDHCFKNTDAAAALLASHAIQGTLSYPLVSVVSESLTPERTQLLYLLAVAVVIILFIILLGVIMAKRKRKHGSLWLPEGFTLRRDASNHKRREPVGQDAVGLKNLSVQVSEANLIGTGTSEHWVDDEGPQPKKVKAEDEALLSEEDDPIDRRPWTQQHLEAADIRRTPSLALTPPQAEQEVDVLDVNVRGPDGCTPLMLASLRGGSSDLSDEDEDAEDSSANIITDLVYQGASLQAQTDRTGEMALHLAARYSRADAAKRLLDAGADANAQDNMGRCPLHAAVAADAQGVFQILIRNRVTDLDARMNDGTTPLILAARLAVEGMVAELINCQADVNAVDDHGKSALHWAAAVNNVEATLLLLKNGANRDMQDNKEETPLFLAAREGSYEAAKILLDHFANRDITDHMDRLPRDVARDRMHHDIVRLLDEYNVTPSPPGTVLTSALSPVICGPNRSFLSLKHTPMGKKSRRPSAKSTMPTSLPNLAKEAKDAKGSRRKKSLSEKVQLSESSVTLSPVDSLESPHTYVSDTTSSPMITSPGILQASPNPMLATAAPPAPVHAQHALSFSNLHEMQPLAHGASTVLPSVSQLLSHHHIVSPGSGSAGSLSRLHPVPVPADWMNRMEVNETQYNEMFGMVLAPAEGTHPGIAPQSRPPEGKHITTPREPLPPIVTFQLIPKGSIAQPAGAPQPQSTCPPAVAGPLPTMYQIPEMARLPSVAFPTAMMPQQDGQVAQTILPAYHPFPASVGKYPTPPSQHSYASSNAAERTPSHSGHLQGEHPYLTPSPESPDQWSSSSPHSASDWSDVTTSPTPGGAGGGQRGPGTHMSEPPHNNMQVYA

| SMILES | composite z-score [1] | composite z-score [2] | composite z-score [3] | composite z-score [4] | composite z-score [5] | composite z-score [6] | composite z-score [7] | z-score [8] | composite z-score [9] | composite z-score [10] |
| --- | --- | --- | --- | --- | --- | --- | --- | --- | --- | --- |
| CN(C)C(=O)[C@]1(CCS(=O)(=O)c2ccccc2)N=C(c2ccc(OCCCO)cc2)O[C@@H]1c1ccccc1CN=[N+]=[N-] | 0.04 | -0.313 | 0.0308 | 0.849 | 1.55 | 1.14 | 1.29 | -0.882 (inactive) | 1.07 | -0.0994 |
| COC(=O)[C@H]1N=C(c2ccc(OCCCO)cc2)O[C@H]1c1ccccc1N=[N+]=[N-] | 1.6 | 0.707 | 0.184 | 0.48 | 1.01 | 0.544 | 1.21 | 4.9 (inactive) | 1.04 | -0.0994 |
| COC(=O)[C@@]1(Cc2ccc(F)cc2)[C@H]2c3cc(C(=O)N4CCCC4)n(Cc4ccc(OC(F)(F)F)cc4)c3C[C@H]2CN1C(=O)c1ccccc1 | 0.262 | -0.292 | 0.0336 | 0.334 | 1.08 | 0.621 | 0.71 | 1.45 (inactive) | 0.401 | -0.0074 |
| Cc1ccc(S[C@]2(C(=O)NCc3ccccc3)CC(=O)N(Cc3ccccc3C(F)(F)F)[C@@H]2c2ccc(CO)cc2I)cc1 | 0.412 | -0.135 | -0.106 | -0.655 | -0.717 | 1.56 | 0.472 | -0.701 (inactive) | -0.319 | -0.251 |
| CC(C)[Si]1(C(C)C)OCc2cc(-c3ccc(-c4ccc(Cl)c(Cl)c4)o3)nc(-c3ccc(Oc4ccccc4)cc3)c21 | 0.639 | -1.11 | -0.207 | -0.738 | -1.78 | -0.762 | -0.6 | 1.52 (inactive) | -0.857 | -0.306 |
| COC(=O)[C@]1(Cc2ccccc2CN=[N+]=[N-])N=C(c2ccc(OCCCO)cc2)O[C@@H]1c1ccccc1N=[N+]=[N-] | 0.0455 | 0.157 | -0.0465 | -0.223 | -0.206 | 0.829 | 1.18 | 3.39 (inactive) | 0.163 | -0.266 |
| O=C1C[C@@](C(=O)NCC(F)(F)F)(c2ccc([N+](=O)[O-])cc2)[C@@H](c2ccc(CO)cc2I)N1CC12CC3CC(CC(C3)C1)C2 | -0.405 | -0.0271 | -0.106 | 0.121 | 0.729 | 1.01 | 1.23 | -2.99 (inactive) | 1.08 | -0.239 |
| COC(=O)[C@@]1(Cc2ccc(F)cc2)[C@@H]2C(=CC(=O)[C@H]2CC(=O)C(=O)N2CCCC2)CN1C(=O)c1ccccc1 | 1 | 1.61 | 0.575 | 0.866 | 1.58 | 1.81 | 1.33 | 1.48 (inactive) | 2.02 | 0.655 |
| CCCCCCc1nc(Cc2cc(OC)c(OC)c(OC)c2)c(C)c2c1[Si](C(C)C)(C(C)C)OC2 | -0.491 | 0.0293 | -0.0328 | -0.0482 | -0.0366 | -0.186 | 0.105 | -0.474 (inactive) | -0.0696 | -0.274 |
| C=CCNC(=O)[C@@H]1[C@H]2C(=O)O[C@H](c3ccccc3)[C@H](c3ccccc3)N2[C@H](c2ccc(O)cc2)[C@@]12C(=O)Nc1ccc(C#CC3=CCCCC3)cc12 | -0.619 | 1.23 | -0.0639 | 1.1 | 0.87 | 1.15 | 1.06 | -0.231 (inactive) | -0.17 | -0.426 |
| O=C1NC(=O)C2C1C=CC(C(O)C(c1ccccc1)c1ccccc1)N2Nc1ccccn1 (stereo not given) | 0.473 | 0.521 | 0.162 | 0.951 | 1.05 | 0.604 | 1.25 | 0.723 (inactive) | 0.59 | -0.0959 |
| COCCOC(=O)N1C(=O)[C@@]2(c3cc(C#CCCO)ccc31)[C@H](C(=O)N1CCN(c3ncccn3)CC1)[C@H]1C(=O)O[C@H](c3ccccc3)[C@H](c3ccccc3)N1[C@@H]2c1ccc(OCCO)cc1 | -0.372 | 0.713 | 0.0001 | 0.641 | 0.718 | 1.53 | 1.3 | -0.31 (inactive) | 0.832 | -0.171 |
| Cc1ccc(S(=O)(=O)N2[C@@H](c3ccccc3)C(C(=O)O)=CC[C@H]2c2ccc(F)cc2)cc1 | -0.191 | 1.32 | 0.174 | 1.41 | -0.0595 | -0.0826 | 1.33 | -2.75 (inactive) | 0.654 | -0.252 |
| COc1ccc(C(=O)Nc2ccc(CN3C(=O)[C@]4(O[C@H](CC(=O)N(CCO)Cc5ccccc5)[C@@H]([Si](C)(C)c5ccc(OC)cc5)[C@@H]4C)c4ccccc43)cc2)cc1 | -0.284 | 1.22 | -0.0858 | 0.792 | 0.271 | 0.74 | 1.26 | -0.228 (inactive) | 0.276 | -0.0994 |
| CCN1C(=O)C2CC(=O)C3C(CN(S(=O)(=O)c4ccc(C)cc4)C3c3ccc(C)cc3)C2C1=O (stereo not given) | 0.584 | 0.122 | 0.0174 | 0.183 | 0.308 | 1.61 | 1.18 | -0.812 (inactive) | 0.292 | 0.0053 |
| OCCCc1cc[n+](Cc2cc3c(cc2Br)OCO3)cc1 | 0.622 | -0.226 | -0.116 | -0.782 | -0.914 | 1.23 | 0.583 | 0.584 (inactive) | -0.222 | -0.383 |
| COc1cc2c(cc1O)C(C)N(Cc1sc3ccccc3c1Cl)CC2 (stereo not given) | 0.208 | -1.01 | -0.17 | -0.563 | -0.246 | 0.717 | 0.343 | 0.541 (inactive) | -0.133 | -0.0994 |
| COCCCNC(=O)[C@@]1(CCC(=O)OC(C)(C)C)N=C(c2ccc(OCCCO)cc2)O[C@H]1c1ccccc1 | 0.593 | 0.737 | 0.0584 | 0.186 | 1.23 | 1.64 | 1.3 | -1.79 (inactive) | 1.16 | 0.0424 |
| C=CCNC(=O)[C@@H]1[C@H]2C(=O)O[C@H](c3ccccc3)[C@H](c3ccccc3)N2[C@H](c2ccc(O)cc2)[C@@]12C(=O)N(C(=O)OCCOC)c1ccc(C#CCC(C(=O)OC)C(=O)OC)cc12 | -0.292 | 1.27 | 0.048 | 0.769 | 1.14 | 0.946 | 1.18 | -0.614 (inactive) | 0.884 | 0.0266 |
| COC(=O)[C@@]1(Cc2ccc(F)cc2)[C@H]2c3cc(C(=O)N4CCCC4)n(CCSCCO)c3C[C@H]2CN1C(=O)c1ccccc1 | 0.349 | -0.366 | 0.157 | 0.359 | 1.53 | 1.82 | 1.32 | -0.0476 (inactive) | 1.21 | -0.174 |
| COC(=O)C(CC#Cc1ccc2c(c1)[C@]1(C(=O)N2)[C@H](C(=O)N2CCN(c3ncccn3)CC2)[C@H]2C(=O)O[C@H](c3ccccc3)[C@H](c3ccccc3)N2[C@@H]1c1ccc(O)cc1)C(=O)OC | 2.65 | 0.987 | 0.374 | 1.01 | 1.53 | 1.44 | 1.31 | 1.41 (inactive) | 2.24 | 0.102 |
| C=C(C(=O)CC[C@@H](OC(=O)c1ccccc1-c1ccccc1C(=O)O)c1ccc(CO)o1)C(C)C | -0.422 | 1.18 | -0.087 | 1.03 | 0.0438 | 0.115 | 0.445 | 0.0639 (inactive) | 0.379 | -0.0645 |
| COc1cc2c(cc1OC)CN(C(=O)[C@@H]1[C@H]3C(=O)O[C@H](c4ccccc4)[C@H](c4ccccc4)N3[C@H](c3ccc(O)cc3)[C@@]13C(=O)Nc1ccc(C#CC4=CCCCC4)cc13)CC2 | 0.105 | 0.576 | -0.0899 | 0.864 | 1.48 | 0.347 | 1.13 | 0.561 (inactive) | 0.588 | 0.0479 |
| O=C(CS)NCCCCCCNC(=O)[C@H]1C[C@H]2C(=O)NCC(=O)N2[C@H]1c1cccc(OCCO)c1 | -0.0511 | 0.0436 | -0.0488 | 0.22 | 0.166 | 1.36 | 1.36 | 0.525 (inactive) | 0.0909 | 0.0024 |
| COC(=O)C1=CC(CCCO)=CC(c2ccc(CN3CCCC3)cc2)N(C)C=C1C(=O)OC (stereo not given) | 0.114 | 1.34 | 0.0755 | 1.21 | 1.13 | 1.93 | 1.18 | 0.48 (inactive) | 0.989 | -0.219 |
